According to PubChem BioAssay (Tox21):
Several values for one entry are separate records, joined by “and”; a condition that tells them apart may be missing. Equal entries are not always repeated. Records with an inconclusive call do not appear. Where a call stands in place of a potency, no number is given. The source holds several records for some structures; these can differ, active in one and inactive in another. Activity calls are given as the source filed them. Unless noted, calls follow the shape of the full dose curve.

What was measured:
[1] = Nuclear factor erythroid 2-related factor 2/antioxidant responsive element (Nrf2/ARE) small molecule agonists: qHTS cell viability counter screen in human keratinocytes (AID 1919968; active = well fitted curve in the direction sought with a large enough effect in the repeat runs; an effect the other way counts as inactive or inconclusive; also: nearly all actives have a fitted effect of over 55% in size)
Method in brief: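 Cytotoxicity was multiplexed with the Nrf2/ARE luciferase assay in the same wells. Stably transfected HaCaT keratinocytes were treated with test compounds for 23 h at 37 C. Cell viability was then measured by CellTiter-Fluor fluorescence.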

[2] = G protein-coupled receptor (GPCR) small molecule agonists, calcium flux assay: HEK293 wild type cell line counter screen (AID 1920065)
Method in brief: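 Seed cells, incubate 18 h (37 C, 5% CO2); add calcium dye, 1 h at 37 C; pin-transfer compounds, ATP control or DMSO; read fluorescence 480/540 nm each second for 3 min.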

[3] = p53 small molecule agonists, cell-based qHTS assay with human liver microsomes (AID 1963577);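 also: p53 response element beta-lactamase reporter cells with liver microsomes plus NADPH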
Method in brief: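 HLM-supplemented p53RE-bla reporter assay: 16 h compound exposure at 37 C, microsomes and NADPH each 0.5 mg/mL final, read by fluorescence intensity.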

[4] = p53 small molecule agonists, cell-based qHTS assay with rat liver microsomes (AID 1963578)
Method in brief: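 Quantitative HTS of the Tox21 10K library: p53RE-bla cells, rat liver microsomes plus NADPH at 0.5 mg/mL final each, 16 h at 37 C, beta-lactamase fluorescence detection.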

[5] = p53 small molecule agonists, cell-based qHTS assay with human liver microsomes: qHTS cell viability counter screen (AID 1963579); also: nearly all actives have a fitted effect of over 45% in size
Method in brief: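 Viability of p53RE-bla cells is measured as CellTiter-Glo luminescence following a 16 h, 37 C incubation with compound, liver microsomes from human donors and NADPH.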

[6] = p53 small molecule agonists, cell-based qHTS assay with rat liver microsomes: qHTS cell viability counter screen (AID 1963580); also: nearly all actives have a fitted effect of over 45% in size
Method in brief: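 Cytotoxicity counter screen: intracellular ATP read by CellTiter-Glo luminescence in the p53 reporter wells. HCT-116 p53RE-bla cells were treated for 16 h at 37 C alongside rat liver microsomes and NADPH, each 0.5 mg/mL final.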

[7] = p53 small molecule agonists, cell-based qHTS assay: qHTS cell viability counter screen (AID 1963581); also: nearly all actives have a fitted effect of over 45% in size
Method in brief: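 Viability was counter-screened in parallel with the p53 agonist reporter by measuring intracellular ATP luminescence in the same HCT-116 p53RE-bla wells after 16 h compound treatment at 37 C.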

[8] = p53 small molecule agonists, cell-based qHTS assay (AID 1963582; active = well fitted activation curve with a large enough effect in the signal ratio in the repeat runs, not every such curve was filed as active; the % refers to the signal ratio)
Method in brief: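 Cells carrying a p53-responsive bla reporter are treated with test compounds for 16 h at 37 C; beta-lactamase activity is then detected with LiveBLAzer B/G FRET substrate after 2 h at room temperature.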

[9] = biological target: 5-hydroxytryptamine receptor 2A (Homo sapiens) (UniProt P28223); test: 5-hydroxytryptamine receptor 2A (HTR2A) small molecule antagonists, cell-based qHTS assay (AID 1963586); also: nearly all actives have a fitted effect of over 45% in size
5-hydroxytryptamine receptor 2A (Homo sapiens), sequence (P28223 whole entry, looked up): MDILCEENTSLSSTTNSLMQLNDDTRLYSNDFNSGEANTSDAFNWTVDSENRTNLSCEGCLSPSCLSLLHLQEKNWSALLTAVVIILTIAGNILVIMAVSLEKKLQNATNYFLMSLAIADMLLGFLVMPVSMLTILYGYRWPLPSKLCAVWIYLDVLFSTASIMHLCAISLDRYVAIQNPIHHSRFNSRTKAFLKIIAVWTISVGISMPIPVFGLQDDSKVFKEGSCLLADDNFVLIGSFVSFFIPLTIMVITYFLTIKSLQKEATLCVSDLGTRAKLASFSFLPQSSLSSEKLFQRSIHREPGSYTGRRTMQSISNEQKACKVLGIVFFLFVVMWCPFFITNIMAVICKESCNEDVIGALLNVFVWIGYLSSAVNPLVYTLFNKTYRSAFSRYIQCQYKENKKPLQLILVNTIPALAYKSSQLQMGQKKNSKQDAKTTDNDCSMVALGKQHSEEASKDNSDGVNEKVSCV
Method in brief: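 CHO cells stably expressing human HTR2A were plated for 18 h at 37 C, then loaded with calcium dye for 1 h. Compounds were preincubated 5 min at room temperature before DOI (4 nM solution) was added. Kinetic fluorescence was read for 3 min.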

[10] = biological target: 5-hydroxytryptamine receptor 2A (Homo sapiens) (UniProt P28223); test: 5-hydroxytryptamine receptor 2A (HTR2A) small molecule agonists, cell-based qHTS assay (AID 1963587); also: nearly all actives have a fitted effect of over 30% in size
Method in brief: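 Kinetic calcium-flux fluorescence (2 min, 1 sec intervals) after compound addition in agonist mode. HTR2A-CHO cells were cultured 18 h, then dye-loaded 1 h at 37 C.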

[11] = biological target: Muscarinic acetylcholine receptor M1 (Homo sapiens) (UniProt P11229); test: Cholinergic receptor muscarinic 1 (CHRM1) small molecule antagonists, cell-based qHTS assay (AID 1963588); also: nearly all actives have a fitted effect of over 40% in size
Muscarinic acetylcholine receptor M1 (Homo sapiens), sequence (P11229 whole entry, looked up): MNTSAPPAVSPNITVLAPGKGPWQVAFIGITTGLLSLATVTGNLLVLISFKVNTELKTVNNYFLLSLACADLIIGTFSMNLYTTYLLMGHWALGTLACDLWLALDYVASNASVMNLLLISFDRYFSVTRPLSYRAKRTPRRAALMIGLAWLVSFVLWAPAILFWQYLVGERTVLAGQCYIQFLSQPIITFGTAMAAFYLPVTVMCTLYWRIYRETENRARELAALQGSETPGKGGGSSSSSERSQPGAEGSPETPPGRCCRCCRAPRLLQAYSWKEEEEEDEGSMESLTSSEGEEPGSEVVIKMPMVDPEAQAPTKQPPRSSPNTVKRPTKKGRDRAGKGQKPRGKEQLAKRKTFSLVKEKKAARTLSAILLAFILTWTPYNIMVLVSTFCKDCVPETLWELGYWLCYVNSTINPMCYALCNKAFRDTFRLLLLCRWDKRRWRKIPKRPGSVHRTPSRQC
Method in brief: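 Compounds were tested at 15 concentrations in three independent runs. Dye-loaded CHRM1-CHO cells were exposed 5 min at room temperature before stimulation by acetylcholine added at 50nM. Intracellular calcium was read kinetically on FDSS for 3 min.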

[12] = biological target: Muscarinic acetylcholine receptor M1 (Homo sapiens) (UniProt P11229); test: Cholinergic receptor muscarinic 1 (CHRM1) small molecule agonists, cell-based qHTS assay (AID 1963589); also: nearly all actives have a fitted effect of over 35% in size
Method in brief: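 Cells were plated and incubated 18 h at 37 C/5% CO2, loaded with calcium dye for 1 h at 37 C, then treated with compounds in DMSO. Fluorescence was recorded kinetically at 1 sec intervals.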

[13] = cAMP Responsive Elements (CRE) small molecule agonists, cell-based qHTS assay (AID 1963590)
Method in brief: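 Cells carrying a CRE-driven beta-lactamase reporter (HEK 293T) are seeded, incubated overnight (18 h), and treated with test compounds for 3 h at 37 C; reporter activity is then detected with a FRET substrate after 2 h at room temperature.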

[14] = cAMP Responsive Elements (CRE) small molecule antagonists, cell-based qHTS assay (AID 1963591; active = well fitted inhibition curve with a large enough effect in the signal ratio in the repeat runs, not every such curve was filed as active; the % refers to the signal ratio)
Method in brief: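 Cells (CRE-bla HEK 293T, DMEM with 10% dialyzed FBS and 25 mM HEPES) are seeded and incubated 18 h. Compounds are added with NKH477 agonist at 0.25 uM final for 3 h, then FRET substrate for 2 h.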

[15] = biological target: Beta-2 adrenergic receptor (Homo sapiens) (UniProt P07550); test: Adrenergic beta2 receptor (ADRB2) small molecule antagonists, cell-based qHTS assay (AID 1963592); also: nearly all actives have a fitted effect of over 50% in size; also: potency is read from the fitted curve at half-maximal effect
Beta-2 adrenergic receptor (Homo sapiens), sequence (P07550 whole entry, looked up): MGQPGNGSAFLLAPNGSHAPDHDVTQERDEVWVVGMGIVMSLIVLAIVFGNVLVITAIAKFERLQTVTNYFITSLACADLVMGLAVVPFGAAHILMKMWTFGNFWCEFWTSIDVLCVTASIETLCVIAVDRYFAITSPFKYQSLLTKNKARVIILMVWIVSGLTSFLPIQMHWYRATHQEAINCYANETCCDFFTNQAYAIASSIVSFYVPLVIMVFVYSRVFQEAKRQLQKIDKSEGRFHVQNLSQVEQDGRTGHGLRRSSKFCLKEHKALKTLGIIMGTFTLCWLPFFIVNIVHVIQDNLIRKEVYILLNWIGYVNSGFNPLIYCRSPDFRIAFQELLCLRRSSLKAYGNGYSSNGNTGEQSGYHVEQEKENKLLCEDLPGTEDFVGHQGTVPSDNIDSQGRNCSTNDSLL
Method in brief: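 Assay format: CHO-ADRB2 cells, 18-20hr seeding at 37C/5% CO2, then compound plus 1nM isoproterenol agonist mix for 0.5hr RT. Homogeneous time-resolved fluorescence cAMP detection after 1hr, expressed as 665/615 nm ratio.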

[16] = biological target: Beta-2 adrenergic receptor (Homo sapiens) (UniProt P07550); test: Adrenergic beta2 receptor (ADRB2) small molecule agonists, cell-based qHTS assay (AID 1963593);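 also: CHO cells stably overexpressing human ADRB2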
Method in brief: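 CHO cells stably over-expressing ADRB2 were plated overnight at 37C, then dosed with compounds plus a stimulation mix containing 100uM IBMX and 25uM Ro-20-1724 for 0.5hr at room temperature. cAMP was measured by HTRF competition, 1hr.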

[17] = biological target: D(2) dopamine receptor (Homo sapiens) (UniProt P14416); test: Dopamine D2 receptor (DRD2) small molecule agonists, cell-based qHTS assay (AID 1963594); also: nearly all actives have a fitted effect of over 35% in size
D(2) dopamine receptor (Homo sapiens), sequence (P14416 whole entry, looked up): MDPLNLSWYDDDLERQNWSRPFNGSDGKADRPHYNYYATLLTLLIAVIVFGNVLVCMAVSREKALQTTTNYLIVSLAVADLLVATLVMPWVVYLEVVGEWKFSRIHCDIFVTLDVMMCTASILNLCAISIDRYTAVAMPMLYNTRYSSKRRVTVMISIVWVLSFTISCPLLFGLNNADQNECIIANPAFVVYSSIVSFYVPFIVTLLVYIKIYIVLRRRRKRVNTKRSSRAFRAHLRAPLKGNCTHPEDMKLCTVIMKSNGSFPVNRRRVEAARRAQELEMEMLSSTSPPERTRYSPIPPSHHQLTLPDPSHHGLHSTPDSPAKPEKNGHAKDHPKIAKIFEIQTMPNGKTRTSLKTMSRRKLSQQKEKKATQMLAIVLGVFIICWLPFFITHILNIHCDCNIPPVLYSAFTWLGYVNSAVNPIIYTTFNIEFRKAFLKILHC
Method in brief: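 cAMP accumulation in DRD2-HEK293 cells measured by HTRF after 1 h detection; compounds added 10 min before NKH477 (200nM […]) forskolin-analogue stimulation, 30 min at room temperature, with Ro20-1724 present at 0.1 mM final.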

[18] = biological target: D(2) dopamine receptor (Homo sapiens) (UniProt P14416); test: Dopamine D2 receptor (DRD2) small molecule antagonists, cell-based qHTS assay (AID 1963595; active = well fitted inhibition curve with a large enough effect in the signal ratio in the repeat runs, with a control signal flat; the % refers to the signal ratio; also: potency is read from the fitted curve at half-maximal effect)
Method in brief: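 Stable D2 receptor HEK293 line, 24 h after seeding. Compound preincubated 10 min, then quinpirole (12 nM) with forskolin analogue NKH477 (200 nM), 30 min, room temperature. Detection by time-resolved FRET of cAMP.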

[19] = biological target: KiSS-1 receptor (Homo sapiens) (UniProt Q969F8); test: Human kisspeptin (KISS1R) small molecule agonists, calcium flux assay in KISS1R-HEK293 cells (AID 1920064; active = well fitted curve in the direction sought with a large enough effect in the repeat runs; an effect the other way counts as inactive or inconclusive)
KiSS-1 receptor (Homo sapiens), sequence (Q969F8 whole entry, looked up): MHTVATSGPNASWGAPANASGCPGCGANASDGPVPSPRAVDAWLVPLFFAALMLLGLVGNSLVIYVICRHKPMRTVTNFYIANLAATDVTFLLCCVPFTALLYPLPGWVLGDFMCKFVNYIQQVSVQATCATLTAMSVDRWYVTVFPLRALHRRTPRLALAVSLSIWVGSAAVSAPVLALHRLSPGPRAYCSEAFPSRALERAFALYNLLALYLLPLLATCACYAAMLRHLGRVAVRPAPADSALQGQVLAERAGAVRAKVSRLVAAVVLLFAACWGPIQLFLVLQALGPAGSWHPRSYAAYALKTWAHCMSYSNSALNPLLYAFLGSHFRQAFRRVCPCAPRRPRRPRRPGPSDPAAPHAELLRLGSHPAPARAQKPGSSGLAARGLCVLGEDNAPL
Method in brief: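 Agonist activity is monitored as intracellular calcium rise in engineered HEK293 cells carrying human KISS1R. Cells are dye-loaded for 1 h at 37 C before compound addition, and fluorescence is recorded for 3 min.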

[20] = biological target: Gonadotropin-releasing hormone receptor (Homo sapiens) (UniProt P30968); test: Human gonadotropin-releasing hormone receptor (GnRHR) small molecule agonists, calcium flux assay in GnRHR-HEK293 cells (AID 1920063); also: nearly all actives have a fitted effect of over 35% in size
Gonadotropin-releasing hormone receptor (Homo sapiens), sequence (P30968 whole entry, looked up): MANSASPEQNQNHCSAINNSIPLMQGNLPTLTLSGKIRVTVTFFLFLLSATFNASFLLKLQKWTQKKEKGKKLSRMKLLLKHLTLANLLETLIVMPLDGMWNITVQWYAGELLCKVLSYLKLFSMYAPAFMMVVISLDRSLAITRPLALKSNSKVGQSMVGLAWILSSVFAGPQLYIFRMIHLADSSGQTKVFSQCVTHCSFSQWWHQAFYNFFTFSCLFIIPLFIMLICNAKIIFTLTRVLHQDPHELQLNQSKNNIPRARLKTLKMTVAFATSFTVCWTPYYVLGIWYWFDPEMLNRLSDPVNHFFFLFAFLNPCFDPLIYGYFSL
Method in brief: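 Agonist activity was measured as intracellular calcium flux in HEK293 cells engineered to stably express human GnRHR. After dye loading for 1 hour at 37 C, compounds in DMSO were added and fluorescence was followed for 3 minutes.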

| SMILES | Potency [1] | Potency [2] | Potency [3] | Potency [4] | Potency [5] | Potency [6] | Potency [7] | Potency [8] | Potency [9] | Potency [10] | Potency [11] | Potency [12] | Potency [13] | Potency [14] | Potency [15] | Potency [16] | Potency [17] | Potency [18] | Potency [19] | Potency [20] |
| --- | --- | --- | --- | --- | --- | --- | --- | --- | --- | --- | --- | --- | --- | --- | --- | --- | --- | --- | --- | --- |
| CC1(C)NC(=O)N(c2ccc([N+](=O)[O-])c(C(F)(F)F)c2)C1=O | inactive | inactive | inactive | inactive | inactive | inactive | inactive | inactive | inactive | inactive | inactive | inactive | inactive | inactive | inactive | inactive | inactive | inactive |  |  |
| CC1Cc2ccccc2N1NC(=O)c1ccc(Cl)c(S(N)(=O)=O)c1 (centres undefined) | inactive | inactive | inactive | inactive | inactive |  | inactive | inactive |  |  |  |  | inactive | inactive | inactive | inactive | inactive | inactive |  |  |
| CC(C)C(=O)Nc1ccc([N+](=O)[O-])c(C(F)(F)F)c1 | inactive | inactive |  |  | inactive | inactive | inactive |  |  |  |  |  |  | inactive | inactive | inactive | inactive | inactive | inactive |  |
| CC(=O)Oc1c(C)c(C)c2c(c1C)CC[C@@](C)(CCC[C@H](C)CCC[C@H](C)CCCC(C)C)O2 | inactive | inactive | inactive | inactive | inactive | inactive | inactive | inactive | inactive | inactive | inactive | inactive | inactive | inactive | inactive | inactive | inactive | inactive | inactive | inactive |
| COCC(C)O (centres undefined) | inactive | inactive | inactive | inactive | inactive |  | inactive | inactive | inactive | inactive | inactive | inactive |  | inactive | inactive | inactive | inactive | inactive | inactive |  |
| COC(=O)c1cccc(C(=O)OC)c1 | inactive | inactive | inactive |  | inactive |  |  |  | inactive | inactive |  | inactive | inactive | inactive | inactive and 15.4 µM (active) | inactive |  | inactive | inactive |  |
| Cc1ccc(C(C)C)cc1 | inactive | inactive | inactive | inactive | inactive | inactive | inactive | inactive | inactive | inactive |  | inactive | inactive | inactive | inactive |  | inactive | inactive | inactive | inactive |
| C=C(C)C(=O)OCCCCCCCCCCCC | inactive | inactive | inactive | inactive | inactive | inactive | inactive | inactive | inactive | inactive | inactive | inactive | inactive | inactive | inactive |  | inactive | inactive | inactive | inactive |
| CCCC(O)C(CC)CO (centres undefined) | inactive | inactive | inactive | inactive | inactive | inactive | inactive | inactive | inactive | inactive | inactive | inactive | inactive | inactive |  | inactive | inactive | inactive | inactive | inactive |
| CCCCOC(=O)c1ccc(O)cc1 | inactive | inactive | inactive | inactive | inactive | inactive | inactive | inactive | inactive | inactive | inactive | inactive | inactive | inactive | inactive | inactive | inactive | inactive | inactive | inactive |
| CC(C)NCC(O)c1ccc(O)c(O)c1 (centres undefined) | inactive |  |  |  | inactive | inactive | inactive |  |  |  |  |  |  | inactive |  |  | inactive | 303 nM (active) and 969 nM (active) and 596 nM (active) | inactive |  |
| O=C1CCCCCCCCCCCN1 | inactive | inactive | inactive | inactive | inactive |  | inactive | inactive | inactive | inactive | inactive | inactive | inactive | inactive | inactive | inactive | inactive | inactive | inactive |  |
| CC1=C(/C=C/C(C)=C/C=C/C(C)=C/C(=O)O)C(C)(C)CCC1 | inactive | inactive | inactive | inactive | inactive |  | inactive | inactive |  |  |  |  | inactive | inactive | inactive | inactive | inactive | inactive | inactive |  |
| CC(=O)Nc1ccc(C(=O)O)cc1 | inactive | inactive | inactive |  | inactive | inactive | inactive | inactive | inactive | inactive | inactive |  | inactive |  | inactive | inactive | inactive | inactive |  |  |
| CC(=O)c1ccc(S(=O)(=O)NC(=O)NC2CCCCC2)cc1 | inactive | inactive | inactive | inactive | inactive | inactive | inactive | inactive | inactive | inactive | inactive | inactive | inactive | inactive | inactive |  | inactive | inactive | inactive | inactive |
| OC[C@@H](O)[C@H](O)[C@H](O)[C@@H](O)CO | inactive |  | inactive |  | inactive | inactive | inactive | inactive |  |  |  |  | inactive | inactive | inactive | inactive | inactive |  | inactive |  |
